# Measurements: PubChem BioAssay AID1159580 (chemical genetic matrix, 2015)
# Among all 5,500 compounds or so, about 2,000 (36%) were called active. Inconclusive results (about 18%) are left out. The list shows a part of the results. Values without a mark were called inactive. Rule as the data show it: active = normalized growth mostly below about 0.91 (no sharp cut-off); inconclusive = no clear call, values can overlap the other calls; inactive = mostly above about 0.92.
# Assay: chemical genetic growth profiling, strain panel (AID 1159580);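 also: tested at 20 µM; growth read once vehicle control cultures reached saturation at 30 °C; 1 = growth at the plate median or of vehicle wells; lower values mean less growth of the strain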
# Details: S. cerevisiae deletion strains, growth OD
# [1] = locus YHR030C, strain SLT2, stronger effect = lower value
smiles,measurement,setting,value
Cc1onc(-c2ccccc2)c1-c1nc(CSc2ccc(C(F)(F)F)cn2)no1,normalized growth,"locus YAL013W, strain DEP1, stronger effect = lower value",1.03
same,normalized growth,"locus YBR229C, strain ROT2, stronger effect = lower value",0.973
same,normalized growth,"locus YCL061C, strain MRC1, stronger effect = lower value",0.991
same,normalized growth,"locus YDL101C, strain DUN1, stronger effect = lower value",0.968
same,normalized growth,"locus YDR150W, strain NUM1, stronger effect = lower value",1.02
same,normalized growth,"locus YEL061C, strain CIN8, stronger effect = lower value",0.975
same,normalized growth,"locus YGR078C, strain PAC10, stronger effect = lower value",1
same,normalized growth,[1],0.818
same,normalized growth,"locus YHR087W, strain rtc3, stronger effect = lower value",0.984
same,normalized growth,"locus YJL187C, strain SWE1, stronger effect = lower value",0.977
same,normalized growth,"locus YJR043C, strain POL32, stronger effect = lower value",0.957
same,normalized growth,"locus YJR075W, strain HOC1, stronger effect = lower value",0.995
same,normalized growth,"locus YLR039C, strain RIC1, stronger effect = lower value",0.947
same,normalized growth,"locus YLR058C, strain SHM2 (second series), stronger effect = lower value",0.957
same,normalized growth,"locus YLR085C, strain ARP6, stronger effect = lower value",1.06
same,normalized growth,"locus YLR262C, strain YPT6, stronger effect = lower value",0.93
same,normalized growth,"locus YML094W, strain GIM5, stronger effect = lower value",1.02
same,normalized growth,"locus YMR219W, strain ESC1, stronger effect = lower value",0.975
same,normalized growth,"locus YMR263W, strain SAP30, stronger effect = lower value",0.971
same,normalized growth,"locus YMR307W, strain GAS1, stronger effect = lower value",1.02
same,normalized growth,"locus YNL153C, strain GIM3, stronger effect = lower value",1.02
same,normalized growth,"locus YNL298W, strain CLA4 (second series), stronger effect = lower value",1.02
same,normalized growth,"locus YNL322C, strain KRE1, stronger effect = lower value",0.964
same,normalized growth,"locus YNR030W, strain Alg12, stronger effect = lower value",1.01
same,normalized growth,"locus YOL006C, strain TOP1, stronger effect = lower value",0.946
same,normalized growth,"locus YPL055C, strain LGE1, stronger effect = lower value",1.06
same,normalized growth,"locus YPL241C, strain CIN2, stronger effect = lower value",0.93
same,normalized growth,"locus YPR135W, strain CTF4, stronger effect = lower value",1.33
Cc1onc(-c2ccccc2)c1C(=O)Sc1ccc(C(F)(F)F)cn1,normalized growth,"locus YAR019C, strain CDC15, stronger effect = lower value",0.941
same,normalized growth,"locus YBL105C, strain PKC1, stronger effect = lower value",0.961
same,normalized growth,"locus YBR135W, strain CKS1, stronger effect = lower value",0.965
same,normalized growth,"locus YBR136W, strain MEC1, stronger effect = lower value",0.955
same,normalized growth,"locus YBR160W, strain CDC28, stronger effect = lower value",0.967
same,normalized growth,"locus YDL017W, strain CDC7, stronger effect = lower value",0.967
same,normalized growth,"locus YDL028C, strain MPS1, stronger effect = lower value",0.958
same,normalized growth,"locus YDL108W, strain KIN28, stronger effect = lower value",0.974
same,normalized growth,"locus YDL132W, strain cdc53, stronger effect = lower value",0.951
same,normalized growth,"locus YDL214C, strain PRR2, stronger effect = lower value",0.217 (active)
same,normalized growth,"locus YDR052C, strain DBF4, stronger effect = lower value",0.977
same,normalized growth,"locus YDR054C, strain cdc34, stronger effect = lower value",0.937
same,normalized growth,"locus YDR226W, strain ADK1, stronger effect = lower value",0.963
same,normalized growth,"locus YDR477W, strain SNF1, stronger effect = lower value",0.187 (active)
same,normalized growth,"locus YER123W, strain YCK3, stronger effect = lower value",0.465 (active)
same,normalized growth,"locus YER133W, strain GLC7, stronger effect = lower value",0.249 (active)
same,normalized growth,"locus YFL009W, strain cdc4, stronger effect = lower value",0.951
same,normalized growth,"locus YFL029C, strain CAK1, stronger effect = lower value",0.949
same,normalized growth,"locus YFR003C, strain YPI1, stronger effect = lower value",0.971
same,normalized growth,"locus YFR019W, strain FAB1, stronger effect = lower value",0.739 (active)
same,normalized growth,"locus YFR028C, strain CDC14, stronger effect = lower value",0.968
same,normalized growth,"locus YGR040W, strain KSS1, stronger effect = lower value",0.227 (active)
same,normalized growth,"locus YGR052W, strain FMP48, stronger effect = lower value",0.242 (active)
same,normalized growth,"locus YGR092W, strain DBF2, stronger effect = lower value",0.799
same,normalized growth,[1],0.317 (active)
same,normalized growth,"locus YHR079C, strain IRE1, stronger effect = lower value",0.712
same,normalized growth,"locus YHR082C, strain KSP1, stronger effect = lower value",0.256 (active)
same,normalized growth,"locus YHR205W, strain SCH9, stronger effect = lower value",0.343 (active)
same,normalized growth,"locus YIL147C, strain SLN1, stronger effect = lower value",0.955
same,normalized growth,"locus YJL095W, strain BCK1, stronger effect = lower value",0.424 (active)
same,normalized growth,"locus YJR016C, strain ILV3, stronger effect = lower value",0.973
same,normalized growth,"locus YJR066W, strain TOR1 (second series), stronger effect = lower value",0.343 (active)
same,normalized growth,"locus YJR066W, strain TOR1, stronger effect = lower value",0.283 (active)
same,normalized growth,"locus YKL048C, strain ELM1, stronger effect = lower value",0.933
same,normalized growth,"locus YKL101W, strain HSL1, stronger effect = lower value",0.817
same,normalized growth,"locus YKL193C, strain SDS22, stronger effect = lower value",0.952
same,normalized growth,"locus YKL203C, strain TOR2, stronger effect = lower value",0.53 (active)
same,normalized growth,"locus YLR113W, strain HOG1, stronger effect = lower value",0.184 (active)
same,normalized growth,"locus YLR133W, strain CKI1, stronger effect = lower value",0.749
same,normalized growth,"locus YML070W, strain DAK1, stronger effect = lower value",0.587 (active)
same,normalized growth,"locus YMR001C, strain CDC5, stronger effect = lower value",0.952
same,normalized growth,"locus YMR205C, strain PFK2 (second series), stronger effect = lower value",0.882
same,normalized growth,"locus YMR277W, strain FCP1, stronger effect = lower value",0.943
same,normalized growth,"locus YNL006W, strain LST8, stronger effect = lower value",0.979
same,normalized growth,"locus YNL020C, strain ARK1, stronger effect = lower value",0.874
same,normalized growth,"locus YNL161W, strain CBK1, stronger effect = lower value",0.951
same,normalized growth,"locus YNL183C, strain NPR1, stronger effect = lower value",0.106 (active)
same,normalized growth,"locus YNL207W, strain RIO2, stronger effect = lower value",0.961
same,normalized growth,"locus YNL222W, strain SSU72, stronger effect = lower value",0.918
same,normalized growth,"locus YNL307C, strain MCK1 (second series), stronger effect = lower value",0.683
same,normalized growth,"locus YOL078W, strain AVO1, stronger effect = lower value",0.948
same,normalized growth,"locus YOL136C, strain PFK27, stronger effect = lower value",0.583 (active)
same,normalized growth,"locus YOR061W, strain CKA2, stronger effect = lower value",0.765
same,normalized growth,"locus YOR119C, strain RIO1, stronger effect = lower value",0.471 (active)
same,normalized growth,"locus YOR231W, strain MKK1, stronger effect = lower value",0.732
same,normalized growth,"locus YOR329C, strain SCD5, stronger effect = lower value",0.96
same,normalized growth,"locus YPL153C, strain RAD53, stronger effect = lower value",0.661
same,normalized growth,"locus YPL209C, strain IPL1, stronger effect = lower value",0.961
same,normalized growth,"locus YPL256C, strain CLN2, stronger effect = lower value",0.209 (active)
same,normalized growth,"locus YPR025C, strain CCL1, stronger effect = lower value",0.954
same,normalized growth,"locus YPR106W, strain ISR1, stronger effect = lower value",0.939
same,normalized growth,"locus YPR111W, strain DBF20, stronger effect = lower value",0.946
same,normalized growth,"strain NNK1, stronger effect = lower value",0.963
same,normalized growth,"strain TSCII, stronger effect = lower value",0.937
